Data published in PubChem BioAssay AID449762 (Southern Research Specialized Biocontainment Screening …, 2010).
Screen size: about 330,000 compounds; about 1,900 (0.58%) were called active. Roughly 4% stayed inconclusive and do not appear here. These entries were drawn from the full list. Results with a measured potency or affinity are listed apart. Unmarked numbers belong to inactive results. Rule as the data show it: inconclusive = inhibition above about 70% without an active follow-up result; inactive = below that.

Assay: M. tuberculosis growth inhibition, HTS (AID 449762);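 also: bacterial growth assessed after seven days of incubation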
Conditions: M. tuberculosis H37Rv growth inhibition, 7H9 media; at 25 µM; hits give high values

Row | Compound | inhibition [%]
1 | CC(=NCc1cccnc1)C1=C(O)c2ccccc2C1=O | -1.08
2 | CC(=NCc1ccc2c(c1)OCO2)c1c(O)[nH]c(=O)[nH]c1=O | -12.3
3 | CCn1c(=O)c2cc(C(=O)NCCC(C)C)sc2c2ccccc21 | 9.29
4 | O=C(Cn1nnc2ccccc21)c1cccc([N+](=O)[O-])c1 | -4.83
5 | CN(C(=O)c1ccc(-c2ccccc2)cc1)C1CCCCC1 | 53.6
6 | CCOc1ccc(NS(=O)(=O)c2ccc(C(=O)N(C)CC(=O)Nc3ccc(C)cc3)cc2)cc1 | 56.7
7 | CCSc1ccc(-c2nn(-c3ccccc3)cc2/C=C(/C#N)C(=O)NCCCOC)cc1 | 6.88
8 | CCCSc1ccc(-c2nn(-c3ccccc3)cc2/C=C(/C#N)C(=O)NCCCOC)cc1 | -1.57
9 | O=C(N/N=C(/CC(=O)c1cccs1)C(F)(F)F)c1ccc(O)cc1 | 33.1
10 | O=C(N/N=C(\CC(=O)c1cccs1)C(F)(F)F)c1cccnc1 | -1.08
11 | CC(C)Nc1nc(NC(C)C)nc(OCCOC(=O)c2ccccc2)n1 | 2.84
12 | CCOC(=O)[C@@H]1[C@H]2COc3cc(OC)ccc3[C@H]2N2C(=O)N(c3ccc(C(F)(F)F)cc3)C(=O)[C@@]12C | 6.64
13 | CCOC(=O)[C@@H]1[C@H]2COc3cc(OC)ccc3[C@@H]2N2C(=O)N(c3ccc(C(F)(F)F)cc3)C(=O)[C@]12C | 1.49
14 | O=C(CC1SC(=O)N(c2ccccc2)C1=O)Nc1ccc(Cl)cc1 (stereo unspecified) | -2.72
15 | O=C(N/N=C1\CCCc2ccccc21)c1cccc(Br)c1 | 17.8
16 | O=C(NN=C1CCCC1)c1cccc(Br)c1 | 8.38
17 | O=C(Nc1ccc(Nc2ccccc2)cc1)C1CC1 | 0.68
18 | O=C(Nc1ccc(N2CCOCC2)cc1)C1CC1 | -20.2
19 | CC(C)(C)c1ccc(OCCC(=O)NNC(=O)c2ccccc2)cc1 | -10.6
20 | O=C(COc1ccc([N+](=O)[O-])cc1)N(Cc1cccs1)C1CCS(=O)(=O)C1 (stereo unspecified) | -4.33
21 | COc1ccccc1N1CCN(S(=O)(=O)CCNC(=O)CC2CCCCC2)CC1 | -4.01
22 | COCCNC(=O)C(c1ccc(C)cc1)N(C(=O)C(=O)NC1CCCC1)c1ccc2c(c1)OCCO2 (stereo unspecified) | 0.7
23 | COCCNC(=S)N/N=C(\C)c1ccc(OC(F)F)cc1 | 2.04

Row | Compound | inhibition [%]
24 | COCCNC(=S)N/N=C(\C)c1ccc(O)cc1 | -0.19
25 | O=C(Nc1ccccc1-c1nc2ccccc2[nH]1)c1sc2ccccc2c1Cl | 8.98
26 | CCN1CCN(Cc2ccc(NC(=O)c3ccc(C)c(NC(=O)c4ccc5n[nH]nc5c4)c3)cc2C(F)(F)F)CC1 | 4.3
27 | CCN1CCN(Cc2ccc(NC(=O)c3ccc(C)c(NC(=O)c4ccnnc4)c3)cc2C(F)(F)F)CC1 | -1.41
28 | COC(=O)c1cc(NC(=O)Cc2ccc(OC)cc2)cc(C(=O)OC)c1 | -3.89
29 | CC1CCC(NC(=O)COC(=O)C2=NN(c3ccccc3)C(=O)CC2)CC1 (stereo unspecified) | 1.24
30 | COc1cccc2cc(C(=O)Nc3ccc(S(=O)(=O)NCC4CCCO4)cc3)c(=O)oc12 (stereo unspecified) | 1.32
31 | Cc1ccccc1C(=O)/C(C#N)=N/Nc1c(C)n(C)n(-c2ccccc2)c1=O | -1.13
32 | O=C(/C=C/c1c(F)cccc1Cl)Nc1ccncc1 | 9.18
33 | O=C(Nc1ccc(OC(F)(F)F)cc1)c1ccc2nc[nH]c2c1 | 41.2
34 | O=C(Nc1ccc(OC(F)(F)F)cc1)c1ccc2nccnc2c1 | 66.2
35 | S=C(NCCC(c1ccccc1)c1ccccc1)Nc1ccc(Cl)cc1 | 1.85
36 | O=c1cc(N2CCOCC2)cnn1-c1ccccc1 | 14.3
37 | O=S(=O)(Nc1ccccc1)c1ccc(S(=O)(=O)N2CCCC2)cc1 | -1.05
38 | Nc1ncc([N+](=O)[O-])s1 | -0.165
39 | O=[N+]([O-])c1cc(-c2ncccn2)cs1 | 0.84
40 | CCn1nnc(-c2ccccc2NS(=O)(=O)c2ccc(S(=O)(=O)N(C)C3CCCCC3)cc2)n1 | 2.36
41 | N#Cc1ccccc1COC(=O)CCC(=O)c1cccs1 | 5.44
42 | c1ccc2c(CNc3ccc(CNc4ncn[nH]4)cc3)cccc2c1 | 1.09
43 | C/C(=N\NC(=O)c1c[nH]c2ccccc12)c1ccco1 | 19.6
44 | C/C(=N/NC(=O)c1ccccn1)c1ccncc1 | 39.2
45 | COc1ccc(CN2CCC(Oc3ccc(C(=O)NCc4ccccn4)cc3)CC2)c(F)c1 | -12.3
46 | CCOc1ccc(NC(=O)NC2CCCc3ccccc32)cc1 (stereo unspecified) | -11.3

Row | Compound | inhibition [%]
47 | Cc1cc2c(N)cccc2nn1 | -2.97
48 | Cc1cnnc2ccc3c(no[n+]3[O-])c12 | 0.29
49 | Cc1ccc(-n2c(CSc3nc(C)cc(C)n3)n[nH]c2=S)cc1 | -6.43
50 | N#Cc1c(N)nc2c(c1-c1ccc(Br)s1)CCCC2 | 0.77
51 | Cc1ccc(C)c(NC(=O)CN(C)C(=O)[C@@H](NC(N)=O)C(C)C)c1 | 1.17
52 | OCC1OC(n2cnc3c(NC4CCCC4)ncnc32)C(O)C1O (stereo unspecified) | -0.62
53 | OC[C@H]1O[C@@H](n2cnc3c(NC4CCCC4)ncnc32)[C@H](O)[C@@H]1O | -4.16
54 | COc1cc(/C=C\C(=O)NCc2ccc3[nH]c(C)cc3c2)cc(OC)c1OC | -3.67
55 | O=C(Cn1cnc2c(nnn2-c2ccccc2)c1=O)N1CCC(Cc2ccccc2)CC1 | -6.42
56 | COc1ccc(-n2nnc3c(=O)n(CC(=O)N4CCC(Cc5ccccc5)CC4)cnc32)cc1 | -2.79
57 | CCc1ccc(C(=O)COC(=O)C(CCSC)NC(=O)C23CC4CC(CC(C4)C2)C3)cc1 (stereo unspecified) | 1.72
58 | CCCCNC(=S)N(C)/N=C/c1c(F)cccc1F | -1.55
59 | CCCCNC(=S)N(C)/N=C/c1ccccc1F | 7.41
60 | CCCC[C@@H]1CN=C(N)N1CCc1cc(C(F)(F)F)cc(C(F)(F)F)c1 | 4.85
61 | FC(F)(F)c1cc(CCN2C(=S)NC[C@@H]2CC2CCCCC2)cc(C(F)(F)F)c1 | -2.31
62 | COc1ccccc1CC(=O)NC1CCCCCC1 | -3.92
63 | CC1CCCCC1NC(=O)Cn1c(CN2CCCCC2)nc2ccccc2c1=O (stereo unspecified) | 5.05
64 | COc1ccc(N2C(=O)CC(NNC(=O)c3cc(C)oc3C)C2=O)cc1 (stereo unspecified) | -4.63
65 | NC1=CC(=O)c2cccc3cccc1c23 | -0.47
66 | O=C1C(=O)c2cccc3cccc1c23 | 3.34
67 | COc1cc2c(cc1NC(=O)COC(=O)CNS(=O)(=O)c1ccc(C)cc1)oc1ccccc12 | 20.6
68 | Cc1ccc(C)c(NC(=O)CCNS(=O)(=O)c2ccc3[nH]c(=O)oc3c2)c1 | -1.71
69 | CC1(c2ccc(Cl)cc2)NC(=O)N(CC(=O)c2ccc3c(c2)OCO3)C1=O (stereo unspecified) | -11.1

Row | Compound | inhibition [%]
70 | CC1(c2ccc(OC(F)F)cc2)NC(=O)N(CC(=O)Nc2ccc3c(c2)OCO3)C1=O (stereo unspecified) | 1.98
71 | CCN(CC(=O)Nc1ccccc1C(=O)OC)S(=O)(=O)c1ccccc1 | -8.58
72 | Cc1nc(-c2nnc(SCC(=O)Nc3cc(Cl)cc(Cl)c3)n2C)cs1 | -8.27
73 | CC1CCCCN1C(=O)C1CCN(S(=O)(=O)c2ccc(-n3cnnn3)cc2)CC1 (stereo unspecified) | -3.02
74 | COc1ccc(OC)c2[nH]c(=O)c(CCNC(=O)c3ccc(Br)o3)cc12 | -4.84
75 | Cc1cc(=O)oc2cc(OCC(=O)N3CCN(C(=O)C4COc5ccccc5O4)CC3)ccc12 (stereo unspecified) | 5.34
76 | Cc1cc(=O)oc2cc(OCC(=O)N3CCN(C(=O)C4COc5ccccc5O4)CC3)c(Cl)cc12 (stereo unspecified) | 68.3
77 | O=C(NCCN1CCOCC1)C1CCCN(S(=O)(=O)c2ccc(F)cc2)C1 (stereo unspecified) | -1.03
78 | NNC(=O)C1=NOC(CNc2ncc(C(F)(F)F)cc2Cl)C1 (stereo unspecified) | -0.88
79 | CC(=O)C1=NOC(CNc2ncc(C(F)(F)F)cc2Cl)C1 (stereo unspecified) | -4.07
80 | O=c1c2nncn2c2cc(C(F)(F)F)ccc2n1CCNc1ncc(C(F)(F)F)cc1Cl | -1.6
81 | O=c1[nH]c2cc(Cl)ccc2n(CCNc2ncc(C(F)(F)F)cc2Cl)c1=O | -0.44
82 | Cc1nnc(SCc2c(Cl)cccc2Cl)s1 | 7.37
83 | O=C(C1CCCN(c2ncnc3c2nc2n3CCCCC2)C1)N1CCN(c2ccc(F)cc2)CC1 (stereo unspecified) | 23.2
84 | O=C(C1CCCN(c2ncnc3c2nc2n3CCCCC2)C1)N1CCN(c2ccccc2)CC1 (stereo unspecified) | 6.98
85 | COc1cc2c(cc1NC(=O)Cc1ccc(C)cc1)oc1ccccc12 | -1.99
86 | CCOP(=O)(OCC)C(NC(=O)c1ccccc1)=C(Cl)Cl | -0.5
87 | CCOc1ccccc1/C=C(/NC(=O)c1ccccc1)C(=O)N1CCCCC1 | 4.77
88 | COc1ccc(/C(C)=N/N2CCCCC2)c(O)c1 | 0.48
89 | Cc1nn(Cc2ccc(Cl)cc2Cl)c(C)c1NC(=O)Cn1nc([N+](=O)[O-])c(Cl)c1C | 5.47
90 | S=C(NCc1ccccc1)NCc1ccc2c(c1)OCO2 | 13
91 | S=C(NCc1ccc2c(c1)OCO2)NCc1ccc2c(c1)OCO2 | 2.49
